Assay outcomes deposited in PubChem by Sanford-Burnham Center for Chemical Genomics.
Rows were chosen to be rich in hits. Some 2.1% of all compounds tested hit in one or more screens of this group.
eIF4H inh: human eIF4H binding inhibitors, primary screen, translation initiation inhibitor project, biochemical, uHTS, fluorescence polarization; Eukaryotic translation initiation factor 4H (Homo sapiens), Q15056; eIF4H fluorescence polarization binding assay; inhibition, % at 35 µM; actives 0.94% (n = 290,000);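 also: calls also rest on retests at 20 µM and on dose response follow-up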
PABP FP inh: PABP poly(A) RNA binding inhibitors, primary screen, biochemical, fluorescence polarization, uHTS; inhibition, % at 35 µM; actives 1% (n = 290,000);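 also: calls also rest on retests at 20 µM and on dose response follow-up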
CendR NRP1 mod: modulators of CendR peptide binding to NRP-1, primary screen, biochemical, fluorescence polarization, uHTS. Neuropilin-1 (Homo sapiens), O14786. FAM-RPARPAR peptide binding to NRP-1. inhibition, % at 25 µM. actives 0.85% (n = 360,000);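 active = inhibition or corrected inhibition above about 18%, plus a signal ratio from 0.5 to 1.5, limit read from the data, passing the limit was not always enough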
Target sequence (O14786 whole entry, looked up): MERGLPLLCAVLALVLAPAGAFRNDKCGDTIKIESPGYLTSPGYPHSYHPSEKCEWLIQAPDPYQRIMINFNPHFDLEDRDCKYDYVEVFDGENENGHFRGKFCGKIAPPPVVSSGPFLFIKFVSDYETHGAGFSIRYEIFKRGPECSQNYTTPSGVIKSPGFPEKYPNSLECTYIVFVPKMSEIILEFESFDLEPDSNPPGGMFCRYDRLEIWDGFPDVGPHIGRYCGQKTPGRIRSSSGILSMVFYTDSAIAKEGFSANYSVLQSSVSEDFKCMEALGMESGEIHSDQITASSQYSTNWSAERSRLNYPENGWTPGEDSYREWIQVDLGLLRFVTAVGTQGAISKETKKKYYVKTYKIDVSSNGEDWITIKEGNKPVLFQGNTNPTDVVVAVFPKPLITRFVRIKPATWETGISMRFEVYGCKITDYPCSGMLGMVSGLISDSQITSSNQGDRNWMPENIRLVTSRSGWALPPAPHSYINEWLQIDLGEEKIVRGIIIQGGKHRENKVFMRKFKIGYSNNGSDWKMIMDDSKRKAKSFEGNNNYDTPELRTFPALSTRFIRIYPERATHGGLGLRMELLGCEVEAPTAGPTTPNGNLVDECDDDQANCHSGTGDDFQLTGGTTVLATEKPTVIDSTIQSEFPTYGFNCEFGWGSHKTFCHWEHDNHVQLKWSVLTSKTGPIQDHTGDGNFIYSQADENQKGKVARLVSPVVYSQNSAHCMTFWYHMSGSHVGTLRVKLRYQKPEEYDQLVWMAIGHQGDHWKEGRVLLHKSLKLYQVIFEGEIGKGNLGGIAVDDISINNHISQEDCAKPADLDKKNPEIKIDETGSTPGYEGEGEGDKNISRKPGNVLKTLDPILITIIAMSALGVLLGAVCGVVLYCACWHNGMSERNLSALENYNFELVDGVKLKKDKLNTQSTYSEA
MLLE-PAM2 inh: inhibitors of PABP1 MLLE–PAM2 peptide binding, primary screen, biochemical, fluorescence polarization, FITC-PAM2, GST-MLLE | Polyadenylate-binding protein 1 (Homo sapiens), P11940 | inhibition, % at 20 µM | actives 0.36% (n = 360,000) | AID 588489, 2011; in the data active = inhibition above about 35%, passing the limit was not always enough
Of the large screens only hits and unclear results are named; the others gave an inactive call. Unless noted, no rule for the calls is given here.

CCCN=C1N/C(=C\c2ccco2)C(=O)N1c1ccccc1	CendR NRP1 mod 43
N=C1/C(=C\c2ccc(-c3cc(Cl)cc(Cl)c3)o2)C(=O)N=C2SC=C(c3ccccc3)N12	none
CC(OC(=O)c1cc(Br)ccc1O)C(=O)Nc1ccc(S(=O)(=O)N2CCCC2)cc1 (stereo not drawn)	CendR NRP1 mod 25 (no result: eIF4H inh, PABP FP inh)
C=CCn1c(-c2ccc(Cl)cc2)cnc1SC(C)C(N)=O (stereo not drawn)	CendR NRP1 mod 19.4
N#Cc1nc(-c2ccco2)oc1N1CCN(c2ccccc2)CC1	none
N#C/C(=C/c1ccc(N2CCCCCC2)o1)c1ccc(Cl)cc1	none
NC(=O)COc1ncn(-c2ccccc2)n1	CendR NRP1 mod 29
O=C(COc1ccc(S(=O)(=O)N2CCCC2)cc1)N1CCCC1	none
O=C(C[C@@H]1C/C=C/CC[C@H](Cc2ccc(F)cc2)C(=O)O[C@H](c2ccccc2)CNC1=O)NCCO	none (no result: eIF4H inh, PABP FP inh)
COC(=O)c1ccc([C@H]2CC(=O)O2)cc1	none
CCOC(=O)/C(C#N)=C\c1ccc(N2CCN(C)CC2)cc1	none
CC(C)C[C@@H]1COc2cc(N3CCSCC3)ccc2S(=O)(=O)N1	none (no result: eIF4H inh, PABP FP inh, MLLE-PAM2 inh)
COc1ccc(S(=O)(=O)Nc2ccc(N3CCOCC3)cc2)cc1[N+](=O)[O-]	CendR NRP1 mod 25
CC(=O)N1c2ccc(S(=O)(=O)N3CCCC(C(=O)NCc4ccccc4)C3)cc2CC1C (stereo not drawn)	none
CCOC(=O)c1c(NC(=O)OC)sc(C(=O)N(C)C)c1C	none
COc1ccccc1Cn1c(-c2ccco2)nc2nc3ccccc3nc21	none (no result: eIF4H inh, PABP FP inh)
CC(NC(=O)Cn1cnc2c1c(=O)n(C)c(=O)n2C)c1ccccc1 (stereo not drawn)	PABP FP inh 51
COc1ccc(Cn2nnnc2CN(Cc2cc3ccc(C)cc3[nH]c2=O)C2CCCC2)cc1	none
O=C1/C(=C\c2ccc(O)cc2)SC(=S)N1/N=C/c1ccc(O)cc1	eIF4H inh 83, PABP FP inh 53
Cc1ccc(N2C(=O)NC(NS(=O)(=O)c3ccccc3)(C(F)(F)F)C2=O)cc1 (stereo not drawn)	CendR NRP1 mod 25.6
O=[N+]([O-])c1ccc(-c2ccc(/C=N/c3c(-c4ccco4)nc4ccccn34)o2)c(Cl)c1	none (no result: CendR NRP1 mod, MLLE-PAM2 inh)
NC(=S)N=Nc1c(O)[nH]c2ccccc12	none
COC(=O)c1cnn(-c2ccccc2)c1N	none
CCOC1=C2[C@@H](CN(S(=O)(=O)c3ccccc3C)[C@H]2c2ccc(Cl)cc2)[C@H]2C(=O)N(c3ccccc3)C(=O)[C@H]2C1	CendR NRP1 mod 22 (no result: eIF4H inh, PABP FP inh)
O=C(COc1ncnc2sccc12)N1CCN(C(=O)c2ccco2)CC1	PABP FP inh active
Cc1cc(-c2ccccc2)nc(N/N=C/c2ccccc2F)n1	none
Cc1ccc(CNC(=O)CNC(=O)[C@@H]2Cc3ccccc3CN2)cc1	none
COc1ccc(NC(=O)c2c(-c3c(Cl)cccc3Cl)noc2C)cn1	none
COc1cc(/C=C/C(=O)N2C(=O)c3cccc(N)c3C2=O)cc(OC)c1OC	none
COC(=O)c1c(NC(=O)c2cccc([N+](=O)[O-])c2)sc(C(N)=O)c1C	eIF4H inh 62.8, PABP FP inh 28.4
CCOc1ccc(N(C)S(=O)(=O)c2c[nH]c(C(=O)OC)c2)cc1	none
CCCCN(C(=O)c1ccc(C#N)cc1)c1c(N)n(CCC)c(=O)[nH]c1=O	none
N#CCC(=O)N/N=C\c1cc(Br)ccc1OC/C=C/c1ccccc1	none
COc1ccc(CN(C)C(=O)[C@H]2O[C@@H](n3ccc(=O)[nH]c3=O)[C@H](O)[C@@H]2O)cc1OC	none (no result: eIF4H inh, PABP FP inh)
CCN1C(=O)C(=O)c2cc(C)ccc21	CendR NRP1 mod 34 (no result: eIF4H inh, PABP FP inh)
COc1ccccc1Cn1c(=S)[nH]c2cc(C(=O)N3CCCC3)ccc2c1=O	CendR NRP1 mod 31
Cc1[nH]n(-c2ncc(-c3ccc(Cl)cc3)s2)c(=O)c1C(c1ccc(Cl)cc1)C(C#N)C#N (stereo not drawn)	PABP FP inh 5.9
Cc1c(Cl)cccc1NC(=S)NCCc1ccc(S(N)(=O)=O)cc1	MLLE-PAM2 inh 42
CC1CCN(c2ccccc2NC(=S)NC(=O)c2ccc(-c3cccc([N+](=O)[O-])c3)o2)CC1	MLLE-PAM2 inh 42
COCCCN1C(=O)C(CC(=O)NC2CCCCC2)CC(C(=O)N(C)C)=C1C (stereo not drawn)	none (no result: eIF4H inh, PABP FP inh)
COc1ccccc1NC(=O)Nc1nc(C(C)(C)C)cs1	none
Cc1cc(NC(=O)CSc2nc(=O)cc(N)n2-c2ccc(Cl)cc2)no1	none
Cc1cccc(CN2CCN(C3CN(Cc4cn(Cc5cccc(Cl)c5)nn4)S(=O)(=O)C3)CC2)c1 (stereo not drawn)	CendR NRP1 mod 23 (no result: eIF4H inh, PABP FP inh, MLLE-PAM2 inh)
COCCCN1C(=O)C(CC(=O)NCCc2ccccn2)CC(C(=O)N2CCCCCC2)=C1C (stereo not drawn)	none (no result: eIF4H inh, PABP FP inh, MLLE-PAM2 inh)
COC(=O)CCCCC1SCC2NC(=O)NC21O (stereo not drawn)	CendR NRP1 mod 27
Cc1onc(-c2ccccc2Cl)c1C(=O)N1CCOC12CCN(c1cccc(F)n1)CC2	CendR NRP1 mod 18
CC(O)CNc1cnccn1 (stereo not drawn)	eIF4H inh 63, PABP FP inh 71
Cc1cc(C)n2nc(SCc3ccccc3)nc2n1	none
Cc1cc(-c2ccc(F)cc2)nc2cc(C(N)=O)nn12	CendR NRP1 mod 26
O=c1c2c([nH]c3ccccc13)CCC2	none
O=C(NCCCN1CCCC(O)C1)c1cc(COc2ccc(F)cc2F)on1 (stereo not drawn)	CendR NRP1 mod 40
COCc1cc(=O)[nH]c(SCCS(=O)(=O)c2ccc(C)cc2)n1	none
O=C(c1cccc(NS(=O)(=O)c2cccc(C(F)(F)F)c2)c1)N1CCOCC1	none
O=C(O)CCCCCN1C(=O)C(O)=C(C(=O)/C=C/c2ccccc2)C1c1ccccc1[N+](=O)[O-] (stereo not drawn)	MLLE-PAM2 inh 47.1
Cc1c(NC(=S)N/N=C/C=C/c2ccc([N+](=O)[O-])cc2)c(=O)n(-c2ccccc2)n1C	CendR NRP1 mod 36
Cc1[nH]n(C(N)=S)c(=O)c1N=Nc1cccc([N+](=O)[O-])c1C	none
CCCCn1c(SCC(=O)Nc2cc(C)on2)nnc1-c1ccncc1	none
COCCn1c(SCC(=O)Nc2ccc3c(c2)OCCO3)nc2ccccc2c1=O	none (no result: eIF4H inh, PABP FP inh)
Cc1cccc(-n2c(N)cc(=O)nc2SCC(=O)Nc2cc(C)on2)c1	MLLE-PAM2 inh 40
CCc1cc(=O)oc2cc(C)c(CN3CCCC3)c(O)c12	eIF4H inh 77, PABP FP inh 67
COc1cccc2sc(Nc3nnc(-c4ccc(F)cc4)o3)nc12	none
CCCCOC(=O)c1ccc(NS(=O)(=O)c2cc(-c3nnnn3CC)ccc2OC)cc1	CendR NRP1 mod 23.0
COc1cc(/C=N/NC(=O)C(=O)NCC2CCCO2)ccc1O (stereo not drawn)	CendR NRP1 mod 38.8
Cc1nnc2c(NCCc3ccccc3)nc3ccccc3n12	none
CCOc1ccccc1C(=O)N[C@H](C(=O)Nc1nc2c(s1)CCCC2)C(C)C	none
